These results are taken from PubChem BioAssay AID1259374 (The Scripps Research Institute Molecular Screening Center, 2018).

Hit rate of the full screen: of about 650,000 compounds, about 5,900 (0.91%) were called active. Shown is part of a subset that was picked to be rich in actives. A number with no mark means an inactive call. Cut-off read from the data, not from the text of the source: active = inhibition above about 50%; inactive = the rest.

What is called inhibition is the drop in the measured response relative to a control, in per cent.

The target in this experiment is Microphthalmia-associated transcription factor (Homo sapiens) (UniProt O75030). Briefly: MITF inhibitors, primary screen, biochemical, AlphaScreen, human (AID 1259374).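 Note: 0% = vehicle wells with protein.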 As to conditions: AlphaScreen MITF homodimerization, bead proximity signal; at 2.6 µM; stronger effect = higher value.
Sequence of Microphthalmia-associated transcription factor (Homo sapiens) (O75030 whole entry, looked up): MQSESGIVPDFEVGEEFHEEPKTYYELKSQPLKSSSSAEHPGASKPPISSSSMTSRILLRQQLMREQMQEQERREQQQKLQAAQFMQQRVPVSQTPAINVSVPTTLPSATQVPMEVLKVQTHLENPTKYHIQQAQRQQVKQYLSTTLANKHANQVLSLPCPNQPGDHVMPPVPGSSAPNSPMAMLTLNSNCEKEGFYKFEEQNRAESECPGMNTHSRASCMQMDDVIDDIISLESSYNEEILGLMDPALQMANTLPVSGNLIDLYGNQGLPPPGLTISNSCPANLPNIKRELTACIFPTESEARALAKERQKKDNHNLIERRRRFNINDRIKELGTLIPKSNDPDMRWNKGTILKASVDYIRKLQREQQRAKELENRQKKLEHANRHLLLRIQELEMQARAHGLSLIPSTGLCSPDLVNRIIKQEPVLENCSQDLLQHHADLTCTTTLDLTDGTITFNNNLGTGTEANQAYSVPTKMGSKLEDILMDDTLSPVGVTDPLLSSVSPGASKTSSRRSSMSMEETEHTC
For the compound `CS(=O)(=O)N1CCC(c2nc3c(nnn3Cc3cccc(Cl)c3)c(=O)[nH]2)CC1`, the inhibition is 9.95%.

Turning to `COc1cc(/C=C/C(=O)OCC(N)=O)ccc1OCC#N`, the inhibition was 6.64%.

Consider `COc1cc(N/N=C(\C)c2ccc([N+](=O)[O-])cc2)ncn1`, for which the inhibition is 9.19%.

With `CCNC(=O)CSc1ccc(C)cc1`, the inhibition was 1.07%.

`COc1ccc(NC(=O)C2(N(C)C(=O)Cn3nnnc3N)CCCCC2)cc1`: the inhibition is 5.13%.

`Cc1ccc(NC(=O)C2C3NC(=S)N(c4ccc(F)cc4)C2(C)Oc2ccc(Br)cc23)c(C)c1` (configuration not stated): the inhibition is 8.95%.

Take `Cc1cc(NC(=O)CSc2ccc(-c3ccccn3)nn2)no1`: the inhibition is 78.7% (active).

With `CCc1ccc(NC(=O)Nc2ccccc2)cc1`, the inhibition is 7.42%.

On to `COc1cccc(N2C(=O)CC(N3CCN(C)CC3)C2=O)c1` (configuration not stated), for which the inhibition was 5.95%.

`CC(C)(C)NCC(=O)Nc1c2c(nc3ccccc13)N(Cc1ccccc1)CC2`: the inhibition was 63.8% (active).

As to `Clc1cccc(CN2CCN(C3CCN(Cc4ccccc4)CC3)CC2)c1`, the inhibition was 23.2%.

`O=C1Nc2cc(C(=O)O)ccc2S/C1=C/c1ccccc1Cl`: the inhibition was 2.94%.

In the case of `CCC1CN(Cc2ccccn2)Cc2ccc(Cl)cc2O1` (configuration not stated), the inhibition is -11.7%.

Take `Oc1c(CN2CCCC2)cc(COCc2ccccc2)c2cccnc12`: the inhibition was 74.4% (active).

Take `CCN(C(=O)c1ccc([N+](=O)[O-])cc1)c1ccccc1`: the inhibition is 1.44%.

Regarding `O=C(Nc1ccc(F)cc1F)c1cc([N+](=O)[O-])ccc1Cl`, the inhibition was -3.07%.

For the compound `CC(=O)Oc1ccc(C(=O)N2CCN(Cc3ccc4c(c3)OCO4)CC2)cc1`, the inhibition is -6.96%.

For the compound `O=C1N=C(N2CCCC2)S/C1=C/c1ccc(-c2ccccc2[N+](=O)[O-])o1`, the inhibition is 18.4%.

With `CCN(CC)c1ccc(NC(=O)CCc2nnc3ccc(N4CCCCC4)nn23)c(C)c1`, the inhibition is 15.7%.

As for `O=C(Nc1cccc(N2CCC(N(CC3CCC3)CC3CCCO3)CC2)c1)c1cccnc1` (configuration not stated), the inhibition is 21.5%.

With `Cc1cc(S(=O)(=O)Nc2ccc3c(c2)OCCO3)ccc1-n1cnnn1`, the inhibition was 53% (active).

Consider `COC(=O)c1ccc(NC(=O)/C(=C\c2ccco2)NC(=O)c2ccccc2Cl)cc1`, for which the inhibition was -0.56%.

Take `Cc1nn(C(=O)c2cccnc2)c(C)c1Sc1ccccc1[N+](=O)[O-]`: the inhibition was 2.63%.

As to `CCCCCNC(=O)COc1ccccc1C#N`, the inhibition was -3.44%.

Turning to `CCCS(=O)(=O)N1CCN(Cc2ccc(OC)c(OCc3ccccc3)c2)CC1`, the inhibition is 52.7% (active).

For `CCOC(=O)N1CCC(N(CCOC)C(=S)Nc2ccccc2F)CC1`, the inhibition is -9.05%.

`Cc1sc(NC(=O)c2ccco2)c(C(c2ccccn2)N2CCN(C)CC2)c1C` (configuration not stated): the inhibition was 12.4%.

Turning to `Cc1ccc(C(=O)Nc2cccc(C(=O)N/N=C/c3ccc(C#N)cc3)c2)cc1`, the inhibition is 2.24%.

Take `O=C(Nc1sc2c(c1C(=O)Nc1ccccc1)CCCCC2)c1ccncc1`: the inhibition was 17.1%.

On to `COc1ccc(/C=C/C(=O)OCCN2CCOCC2)cc1`, for which the inhibition is 12.6%.

For `COc1ccc2c(c1)CC(C(=O)Nc1ccc(-c3cn[nH]c3)cc1OC(C)CN(C)C)CO2` (configuration not stated), the inhibition was 13.3%.

For the compound `COc1ccccc1NC(=O)N1CCC(CO)(Cc2ccccc2Cl)CC1`, the inhibition is -1.19%.

Regarding `COCCn1nnnc1C(c1cccnc1)N1CCN(c2ccccc2OC)CC1` (configuration not stated), the inhibition was -7.29%.

For `C/C(=N\NC(=O)C(O)(c1ccccc1)c1ccccc1)c1ccccc1O`, the inhibition was -4.23%.

For the compound `CN(C(=O)c1ccccc1)c1cccc(N)c1`, the inhibition was -4.8%.

On to `COc1cc(/C=C(/C#N)C(N)=S)c(Br)cc1O`, for which the inhibition is 24.1%.

Regarding `Cc1ccc(C(C)C)c(OCc2n[nH]c(=S)n2C)c1`, the inhibition was 2.35%.

As to `Cc1ccc(-c2c(C(=O)O)nnn2-c2nonc2N)cc1`, the inhibition was 3.35%.

`Cc1c(C(=O)N2CCN(c3ccc(F)cc3)CC2)sc2ncn(CC(=O)N3CCC(C)CC3)c(=O)c12`: the inhibition was 9.34%.

For `Clc1ccc(CN2CCOCC2)c(Cl)c1`, the inhibition was 43.8%.

Take `COc1cc(N2CCOCC2)ccc1Nc1cc(Nc2ccccc2C(N)=O)ccn1`: the inhibition is 21.1%.

On to `Fc1cccc(Cl)c1CSc1nnc2ncccn12`, for which the inhibition was -8.92%.

As to `CCOC(=O)C(CCOc1cccc(CC)c1)C(=O)OCC`, the inhibition is -23.7%.

Consider `CCN(CC)C(=O)C(Cc1ccccc1)NCC(=O)Nc1ccc(C)cc1` (configuration not stated), for which the inhibition was 10.3%.

With `Nc1nccc(-c2ccc3nc(C4COc5ccc(Br)cc5C4)[nH]c3c2)n1` (configuration not stated), the inhibition was 8.16%.

Regarding `COc1cccc(CN2CCN(Cc3ccc(SC)cc3)CC2)c1OC`, the inhibition is 41%.

On to `COc1cccc(C2Nc3ccc(C(=O)O)cc3C3C=CCC32)c1OC` (configuration not stated), for which the inhibition was 13.7%.

Take `COc1ccc(C2C(C(C)=O)=C(C)N=C3SCC(=O)N32)c(OC)c1` (configuration not stated): the inhibition is 63.8% (active).

As to `CCCS(=O)(=O)N1CCN(Cc2ccccc2Br)CC1`, the inhibition is 58.2% (active).

Regarding `COc1cc(CN2CCN(C3CCCC3)C(CCO)C2)cc(OC)c1OC` (configuration not stated), the inhibition is -4.18%.

Turning to `CCN(CCCNC(=O)CCCn1c(=S)[nH]c2cc3c(cc2c1=O)OCO3)c1cccc(C)c1`, the inhibition was 2.49%.

Turning to `CCc1nnc(NC(=O)CSc2nnc(-c3ccccn3)n2-c2ccccc2C)s1`, the inhibition is 1.39%.

Consider `O=C(COc1ccccc1)Nc1ccc(N2CCC(NCCc3cccs3)CC2)cc1`, for which the inhibition is 8.32%.

For `CCOc1ccc(CN2CCCN(C)CC2)cc1`, the inhibition is 60.4% (active).

`O=[N+]([O-])c1cccc(C(c2nnnn2-c2cccc(Cl)c2)N2CCCCC2)c1` (configuration not stated): the inhibition was 7.91%.

Take `COc1ccc(CN2CCN(CCCc3ccccc3)C(CCO)C2)cc1O` (configuration not stated): the inhibition was 7.3%.

Take `CC(C)c1ccc(C2/C(=C(/O)c3ccccc3)C(=O)C(=O)N2CCN(C)C)cc1` (configuration not stated): the inhibition was 57.4% (active).

As to `CCOc1cccc(CN2CCCCC2)c1O`, the inhibition was 12.8%.

As for `O=C(Nc1ccc(C(=O)O)c(C(=O)O)c1)c1cccc(N2C(=O)c3ccc([N+](=O)[O-])cc3C2=O)c1` (tested in a mixture with another compound), the inhibition is 11.7%.

Consider `COc1ccc2c(c1)CC(C(=O)Nc1ccc(-c3cn[nH]c3)cc1C(=O)NCc1ccccc1)CO2` (configuration not stated), for which the inhibition was 24.1%.

On to `NC(=O)c1c(/N=C/c2ccc([N+](=O)[O-])cc2)sc2c1CCCC2`, for which the inhibition was 7.76%.

Regarding `c1ccc(COc2ccccc2CNCc2cccnc2)cc1`, the inhibition was -4.27%.

In the case of `Fc1ccc(-c2cccc3ccc(N4CCN(c5ncccn5)CC4)nc23)cc1`, the inhibition is 2.86%.

Turning to `CC(=O)c1ccc(NC(=O)C(C)NCc2ccc(Cl)cc2)cc1` (configuration not stated), the inhibition was 3.65%.

With `Cc1nccn1CCNC(=O)Cn1nnnc1CN1CCCCCC1`, the inhibition was 0.85%.

For `CCC(C)NCCOCCOc1ccc(Br)cc1C` (configuration not stated), the inhibition is 28.4%.

For the compound `O=C(Nc1nc2ccccc2s1)C(Cc1ccccc1)N1C(=O)c2ccccc2C1=O` (configuration not stated), the inhibition is -3.65%.

In the case of `COc1ccc2c(c1)CC(C(=O)Nc1ccc(-c3cn[nH]c3)cc1OCC(N)=O)CO2` (configuration not stated), the inhibition was 52.7% (active).

For `COC(=O)c1c(OCCCN(C)C)cc(=O)n2c1CCN(C(=O)c1ccc(F)cc1)CC2`, the inhibition is -2.23%.

With `NC(=O)C1CCCN(Cc2cccc(Cl)c2)C1` (configuration not stated), the inhibition was 31.1%.

Consider `C=CCn1c(SCC(=O)Nc2nc3ccccc3s2)nc(O)cc1=O`, for which the inhibition was 67% (active).

Consider `COc1ccc(O)c(/C=N/NC(=O)c2ccc(NC(C)=O)cc2)c1`, for which the inhibition was 17.1%.

For `O=C1OCCN1c1ccc(Nc2nccc(-c3cc(N4CCOCC4)cc([N+](=O)[O-])c3)n2)cc1`, the inhibition is 0.11%.

`COc1ccc(COCC(O)CNCC(C)(C)CN(C)C)cc1OC` (configuration not stated): the inhibition is 69.4% (active).

As to `O=C1NC(c2ccccc2[N+](=O)[O-])C(C(=O)c2cccs2)C(O)(C(F)(F)F)N1` (configuration not stated), the inhibition is 58.9% (active).

In the case of `O=C(O)CN1C(=O)/C(=C\c2cccc(C(=O)O)c2)SC1=S`, the inhibition was 58.4% (active).

In the case of `O=C(N/C(=C\c1ccccc1F)C(=O)N1CCCCC1)c1ccc([N+](=O)[O-])cc1`, the inhibition was 17.1%.

For `CC(C)c1c(O)nc(SCC(=O)NC(C)(C)C)[nH]c1=O`, the inhibition is 9.94%.

With `O=C(N/N=C/c1cc(Br)ccc1O)c1ccc(=O)[nH]n1`, the inhibition was 80.2% (active).

For `O=C(Nc1ccccc1)C(Cc1ccccc1)N1C(=O)c2ccccc2C1=O` (configuration not stated), the inhibition is 3.18%.

Consider `O=C(OCCN1CCOCC1)c1c(Cl)nc2sccn12`, for which the inhibition is 68.3% (active).

Consider `COc1ccccc1N1CCN(C2CCN(Cc3ccccc3[N+](=O)[O-])CC2)CC1`, for which the inhibition was -2.11%.

For `COc1ccccc1/C=C(/C#N)c1nc2ccccc2[nH]1`, the inhibition was 11.1%.

As to `O=C(CN1CCN(C(=O)c2cccs2)CC1)c1cccs1`, the inhibition was -1.86%.

For `CCN(CC)c1ccc(C2C3=C(CC(C)(C)CC3=O)Nc3ccccc3N2C(=O)Cc2ccccc2)cc1` (configuration not stated), the inhibition was 2.82%.

On to `CCOc1ccc(CN2CCN(Cc3cc(OC)ccc3O)CC2)cc1`, for which the inhibition was 20.6%.

Turning to `COc1ccc(-c2cnnc(NCc3ccc(Cl)cc3)n2)cc1`, the inhibition was -5.57%.

With `CC1CCCC(N2CCN(Cc3ccccc3Cl)CC2)C1` (configuration not stated), the inhibition is 63.2% (active).

Consider `COc1ccc(C(=O)NCCN2CCN(c3nc4c(C)c(C)ccc4s3)CC2)cc1`, for which the inhibition was 61.8% (active).

For `CCOC(=O)c1sc2nc(SCC(=O)N3CCCC3)n(Cc3ccc(C)cc3)c(=O)c2c1C`, the inhibition is -3.14%.

For the compound `CN(C)c1cc(NCCN2CCC3(CC2)OCCO3)c2c3c(onc13)-c1ccccc1C2=O`, the inhibition is 50.7% (active).

With `CC(=O)NC(CC(C)C)C(=O)NC(C(=O)OCc1ccccc1)C(C)C` (configuration not stated), the inhibition is 11.1%.

Consider `COc1ccc(CN2CCN(C(=O)c3ccc(F)cc3)CC2)cc1OC`, for which the inhibition is 6.68%.

On to `CC(C)c1cc(Br)ccc1OCCOCCN1CCN(C)CC1`, for which the inhibition is -24.1%.

With `O=C(CC(Nc1ccc2ccccc2c1)c1cccnc1)c1ccccc1` (configuration not stated), the inhibition was 1.3%.

In the case of `COc1cccc(-c2ncnn2-c2sc3c(c2C#N)CCCCC3)c1`, the inhibition is 63.4% (active).

For the compound `COc1cc(CN2CCN(C(=O)C(c3ccccc3)c3ccccc3)CC2)cc(OC)c1OC`, the inhibition was 53.1% (active).
